JMJD2A Tudor – JMJD2A Tudor domain (human) inhibition; O75164; AlphaScreen JMJD2A-Tudor / H3K4me3 peptide binding; Potency, µM (titrated, usually from 114 µM), for inactives: at the highest dose activity change, negative = inhibition, hits mostly inhibitors; 390,000 compounds, 4.4% hits; AID 504339; also: % is scaled to controls: 0 for no effect and ±100 for the full control effect; nearly all actives have a fitted effect of over 50% in size
Target sequence (O75164 whole entry, looked up, the tested form may be a part): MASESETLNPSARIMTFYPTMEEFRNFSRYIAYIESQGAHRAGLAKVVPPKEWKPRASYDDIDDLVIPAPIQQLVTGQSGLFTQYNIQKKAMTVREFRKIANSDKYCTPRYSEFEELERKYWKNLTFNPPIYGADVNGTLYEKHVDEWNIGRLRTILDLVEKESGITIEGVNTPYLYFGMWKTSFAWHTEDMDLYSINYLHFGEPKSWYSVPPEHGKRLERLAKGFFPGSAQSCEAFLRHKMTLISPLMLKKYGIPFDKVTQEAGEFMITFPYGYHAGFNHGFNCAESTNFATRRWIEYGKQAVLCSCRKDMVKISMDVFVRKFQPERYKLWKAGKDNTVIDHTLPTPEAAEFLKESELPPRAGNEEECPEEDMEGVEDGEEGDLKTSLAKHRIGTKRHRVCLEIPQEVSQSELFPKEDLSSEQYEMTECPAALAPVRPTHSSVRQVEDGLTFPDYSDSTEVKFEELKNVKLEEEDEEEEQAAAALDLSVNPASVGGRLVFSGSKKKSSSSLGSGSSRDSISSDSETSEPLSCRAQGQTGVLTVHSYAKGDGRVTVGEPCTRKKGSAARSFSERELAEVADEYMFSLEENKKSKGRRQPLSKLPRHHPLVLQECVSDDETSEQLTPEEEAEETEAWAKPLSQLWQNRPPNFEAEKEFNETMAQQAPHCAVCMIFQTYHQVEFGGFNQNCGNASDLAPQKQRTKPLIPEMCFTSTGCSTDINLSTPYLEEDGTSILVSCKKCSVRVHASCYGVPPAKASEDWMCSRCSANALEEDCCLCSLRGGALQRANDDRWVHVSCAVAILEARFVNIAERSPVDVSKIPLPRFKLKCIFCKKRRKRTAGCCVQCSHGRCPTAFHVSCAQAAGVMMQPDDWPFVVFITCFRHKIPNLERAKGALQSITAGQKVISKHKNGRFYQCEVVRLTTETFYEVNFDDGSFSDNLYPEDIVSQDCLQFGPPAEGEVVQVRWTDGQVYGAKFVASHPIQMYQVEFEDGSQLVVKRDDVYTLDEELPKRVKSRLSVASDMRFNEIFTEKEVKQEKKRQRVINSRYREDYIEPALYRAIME
G9a block – blocks human histone lysine methyltransferase G9a; Potency, µM (titrated, usually from 102 µM), for inactives: at the top dose activity, negative = inhibition, usual class: inhibitors; G9a H3K9 monomethylation, AlphaScreen, 2 h; Q96KQ7; 350,000 compounds, 8.8% hits; also: % is scaled to controls: 0 for no effect and ±100 for the full control effect; nearly all actives have a fitted effect of over 75% in size
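Compounds were preincubated with 20 nM G9a for 15 min, after which biotinylated H3K9 peptide (500 nM) and SAM (20 uM) started a 2 h room-temperature reaction. Monomethylated product was quantified by antibody-based AlphaScreen chemiluminescence.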
HP1b chromo inh – inhibitors of HP1-beta chromodomain binding to methylated histone tails. P83916. AlphaScreen HP1-beta / biotin-H3K9me3 peptide binding. Potency, µM (top dose mostly 114 µM), without a hit: at the top dose activity change, negative = inhibition, hits mostly inhibitors. 390,000 compounds, 0.56% hits. AID 540317; also: nearly all actives have a fitted effect of over 70% in size
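AlphaScreen: HP1-beta (50 nM) preformed 30 min with biotin-H3(1-18)K9me3 peptide (50 nM) in PBS pH 7.4, 0.01% Tween-20. Compound added for 30 min at RT, then streptavidin donor/nickel chelate acceptor beads (10 ug/mL) for 30 min.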
L3MBTL1 inh – L3MBTL1 (human) inhibition | 230,000 compounds, 0.66% hits | Potency, µM (series often up to 57.1 µM), for inactives: at the highest dose activity, negative = inhibition, usual class: inhibitors | AlphaScreen L3MBTL1–H3K9me1 peptide binding; also: % is scaled to controls: 0 for no effect and ±100 for the full control effect; nearly all actives have a fitted effect of over 60% in size
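L3MBTL1 (50 nM) pre-complexed 30 min with biotinylated H3(1-15)K9me1 peptide (75 nM), then compounds added for 30 min at room temperature; AlphaScreen streptavidin donor/nickel chelate acceptor beads (10 ug/mL final) read after 30 min dark incubation.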
BAZ2B block – BAZ2B (human) inhibition | Potency, µM (highest dose often 114 µM), for inactives: at the top dose activity change, negative = inhibition, actives largely listed as inhibitors | AlphaScreen BAZ2B-H3K14Ac peptide displacement | 360,000 compounds, 4.4% hits | Q9UIF8 | AID 504333; also: % is scaled to controls: 0 for no effect and ±100 for the full control effect; nearly all actives have a fitted effect of over 60% in size
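Inhibition is scored as reduced AlphaScreen emission. The BAZ2B/b-H3(5-23)K14Ac complex (50 nM each) in PBS pH 7.4, 0.01% Tween-20 meets compound (up to 110 uM) for 30 min at RT before bead addition.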
* marks the source's active call; other numbers are inactive results; [ ] = dose if it differs, or a comment. An excerpt weighted towards active compounds, which were near 11% of everything screened. Calls follow the shape of the dose curve; as a rule, active = well fitted inhibition curve with a large enough effect; inconclusive = small, poorly fitted or top-dose-only effect; inactive = no such curve, though single readings can be large or run the other way. Potency is read from the fitted curve at half-maximal effect.

Screening COc1ccc(C(C)C)cc1S(=O)(=O)NCCc1c(C)[nH]c2c(Cl)cccc12 returned JMJD2A Tudor inconclusive, G9a block inconclusive, HP1b chromo inh -12% and BAZ2B block 28µM*.
Cc1ccc(S(=O)(=O)c2nnn3c2nc(N2CCN(c4ccccc4F)CC2)c2ccccc23)cc1C was read as JMJD2A Tudor -14%, G9a block 8%[59 µM], HP1b chromo inh 9% and BAZ2B block 2%.
Screening CC(=O)N1c2ccc(S(=O)(=O)NCC3CCC(C(=O)NCCC(C)C)CC3)cc2CC1C (stereo unspecified) returned JMJD2A Tudor 9%, G9a block 9%[59 µM], HP1b chromo inh 39% and BAZ2B block -1%.
`CC(CCc1ccco1)NC(=O)c1cccc2c1C(=O)N(C1CCCCC1)C2` (stereo unspecified) gave JMJD2A Tudor -28%, G9a block -13%, HP1b chromo inh 21% and BAZ2B block 5%.
Cc1cccc(N/N=C/c2ccccc2O)c1 was read as JMJD2A Tudor inconclusive, G9a block 1.6µM*, HP1b chromo inh -11%, L3MBTL1 inh 12% and BAZ2B block 14%.
Screening COc1ccc(S(=O)(=O)N2CCN(CCCOc3ccc(F)cc3)CC2)cc1OC returned JMJD2A Tudor -18%, G9a block -45%, HP1b chromo inh 0% and BAZ2B block -28%.
Screening O=C(c1ccco1)N1CCC2(CC1)CN(c1cccc(-c3ccccc3)c1)C2 returned G9a block 31%[12.7 µM].
O=C(CSc1ccc(Cl)cc1Cl)N1CCC(c2nc3ccccc3s2)CC1 was read as JMJD2A Tudor -10%, G9a block 39%, HP1b chromo inh 44%, L3MBTL1 inh 2% and BAZ2B block 3%.
For Cc1cccc2sc(N(CCCN3CCOCC3)C(=O)CS(=O)(=O)c3ccc(F)cc3)nc12 the results were JMJD2A Tudor -26%, G9a block 56µM*, HP1b chromo inh 15%, L3MBTL1 inh 3% and BAZ2B block -26%.
O=C(c1ccc(-c2ccccc2Cl)o1)N1CCCCCCC1 was read as JMJD2A Tudor 116% and HP1b chromo inh inconclusive.
For CC(=O)c1ccc(N2CCN(c3ccc4cc(S(=O)(=O)N5CCC(C)CC5)ccc4n3)CC2)cc1 the results were JMJD2A Tudor inconclusive, G9a block 18µM*, HP1b chromo inh 40% and BAZ2B block inconclusive.
CCCS(=O)(=O)N1CCN(c2ccccn2)CC1 was read as JMJD2A Tudor -18%, G9a block 12%, HP1b chromo inh 13% and BAZ2B block -7%.
`CCOc1cccc(C(=O)Nc2ccc(N3CCCC3)cc2)c1` gave JMJD2A Tudor inconclusive, G9a block 3.5µM*, HP1b chromo inh -10%, L3MBTL1 inh -16% and BAZ2B block -32%.
For COc1ccc2ccccc2c1CNCCCN1CCOCC1 the results were JMJD2A Tudor -7%, G9a block -14%, HP1b chromo inh 46%, L3MBTL1 inh 4% and BAZ2B block -19%.
For CCC/C=C1/CCCOC(C(=O)NCC2CC2)(C(F)(F)F)C1 (stereo unspecified) the results were JMJD2A Tudor -8% and HP1b chromo inh 39%.
`Cn1c(=O)c2c(ncn2CC(=O)N/N=C/C=C/c2ccccc2)n(C)c1=O` gave JMJD2A Tudor 40µM*, G9a block inconclusive, HP1b chromo inh 16%, L3MBTL1 inh 0% and BAZ2B block -1%.
Screening CC(C)(C)c1ccc(C(=O)NNc2cc(N3CCOCC3)nc(N3CCOCC3)n2)cc1 returned JMJD2A Tudor -29%[57.1 µM], G9a block -15%[12.7 µM], HP1b chromo inh 27%, L3MBTL1 inh -8% and BAZ2B block inconclusive.
CCN(CC)CCNC(=O)c1ccc2c(=O)n(C3CCCC3)c(=S)[nH]c2c1 was read as JMJD2A Tudor -36%, G9a block 20µM*, HP1b chromo inh 4%, L3MBTL1 inh 0% and BAZ2B block inconclusive.
For CCOc1ccc(-c2nc(CN(Cc3ccccc3)C[C@@H]3CCC(=O)N3)c(C)o2)cc1 the results were JMJD2A Tudor -25%, G9a block 45µM*, HP1b chromo inh 7%, L3MBTL1 inh -8% and BAZ2B block inconclusive.
CCc1cccc(NC(=O)C2CCN(C(=O)c3cnn(-c4ccccc4)c3-n3cccc3)CC2)c1 was read as JMJD2A Tudor -30%, G9a block -6%[59 µM], HP1b chromo inh 10% and BAZ2B block -18%.
`CCOC(=O)c1ccc(NC(=O)NCCOCCn2c(=O)oc3ccccc32)cc1` gave JMJD2A Tudor -28%, G9a block -1%[59 µM], HP1b chromo inh 6% and BAZ2B block -4%.
Screening COCCn1c(=O)c(-c2ccccc2)nc2cnc(N3CCN(C)CC3)nc21 returned G9a block -1%[0.501 µM].
Screening CC(C)(C)c1ccc(CNc2cc(N3CCOCC3)ccc2[N+](=O)[O-])cc1 returned JMJD2A Tudor inconclusive, G9a block 25µM*, HP1b chromo inh inconclusive, L3MBTL1 inh -26% and BAZ2B block inconclusive.
Cc1cc(-c2ccco2)n(CC(=O)NCc2ccco2)n1 was read as JMJD2A Tudor -24%, G9a block 50µM*, HP1b chromo inh 31% and BAZ2B block 1%.
For CCOc1cc(/C=C2\N=C(SCC)SC2=O)cc([N+](=O)[O-])c1OC(C)=O the results were JMJD2A Tudor inconclusive, G9a block 10µM*, HP1b chromo inh inconclusive, L3MBTL1 inh -23% and BAZ2B block 13µM*.
`COc1cccc(C2CC(=O)Nc3c2c(=O)nc2c(C)cccn32)c1` (stereo unspecified) gave JMJD2A Tudor 2%, G9a block -2%[59 µM], HP1b chromo inh 52% and BAZ2B block -3%.
Cc1ccc(NC(=O)C2CCN(S(=O)(=O)c3cc([N+](=O)[O-])ccc3Cl)CC2)nc1 was read as JMJD2A Tudor 45µM*, HP1b chromo inh -17% and L3MBTL1 inh -8%.
`Cc1ccc(-n2nc(C)c3c(C(=O)NCCc4ccc(S(N)(=O)=O)cc4)cc(C)nc32)cc1` gave JMJD2A Tudor -16%, G9a block 0%[59 µM], HP1b chromo inh 77% and BAZ2B block 47%[57.1 µM].
O=C(OC(c1ccccc1)c1nccc2ccccc12)c1ccccc1 (stereo unspecified) was read as JMJD2A Tudor 6% and HP1b chromo inh 44%.
